# According to the supplement of paper PMC3334620:
# In all, about 33,000 sequences were measured (“E-score (-0.5 to 0.5)”: median about -0.053, highest 2% from about 0.37 on). The list comes from a sample in which the highest values are over-represented; it also holds similar and randomly drawn sequences.
# Target: Hap1 (UniProt P0CE41)
# Test: PBM E-score (8-mer binding enrichment) (E-score (-0.5 to 0.5)); higher = stronger / more preferred TF binding
# Details: protein concentration: 200 nM; construct: GST-DNA-binding domain
# Protocol: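 Universal 'all 10-mer' protein binding microarrays (Agilent AMADID 015681) probed with GST-tagged S. cerevisiae TFs (full-length or DBD) made by in vitro transcription/translation (PURExpress), about 100-200 nM. Bound TF was detected with fluorescent anti-GST. Each ungapped 8-mer (which stands for itself and its reverse complement) is scored by the PBM enrichment score (E-score), a modified Wilcoxon-Mann-Whitney statistic from -0.5 to +0.5, computed with the Universal PBM Analysis Suite. Scale: above 0.35 generally sequence-specific binding.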
# UniProt P0CE41, sequence (P0CE41 whole entry): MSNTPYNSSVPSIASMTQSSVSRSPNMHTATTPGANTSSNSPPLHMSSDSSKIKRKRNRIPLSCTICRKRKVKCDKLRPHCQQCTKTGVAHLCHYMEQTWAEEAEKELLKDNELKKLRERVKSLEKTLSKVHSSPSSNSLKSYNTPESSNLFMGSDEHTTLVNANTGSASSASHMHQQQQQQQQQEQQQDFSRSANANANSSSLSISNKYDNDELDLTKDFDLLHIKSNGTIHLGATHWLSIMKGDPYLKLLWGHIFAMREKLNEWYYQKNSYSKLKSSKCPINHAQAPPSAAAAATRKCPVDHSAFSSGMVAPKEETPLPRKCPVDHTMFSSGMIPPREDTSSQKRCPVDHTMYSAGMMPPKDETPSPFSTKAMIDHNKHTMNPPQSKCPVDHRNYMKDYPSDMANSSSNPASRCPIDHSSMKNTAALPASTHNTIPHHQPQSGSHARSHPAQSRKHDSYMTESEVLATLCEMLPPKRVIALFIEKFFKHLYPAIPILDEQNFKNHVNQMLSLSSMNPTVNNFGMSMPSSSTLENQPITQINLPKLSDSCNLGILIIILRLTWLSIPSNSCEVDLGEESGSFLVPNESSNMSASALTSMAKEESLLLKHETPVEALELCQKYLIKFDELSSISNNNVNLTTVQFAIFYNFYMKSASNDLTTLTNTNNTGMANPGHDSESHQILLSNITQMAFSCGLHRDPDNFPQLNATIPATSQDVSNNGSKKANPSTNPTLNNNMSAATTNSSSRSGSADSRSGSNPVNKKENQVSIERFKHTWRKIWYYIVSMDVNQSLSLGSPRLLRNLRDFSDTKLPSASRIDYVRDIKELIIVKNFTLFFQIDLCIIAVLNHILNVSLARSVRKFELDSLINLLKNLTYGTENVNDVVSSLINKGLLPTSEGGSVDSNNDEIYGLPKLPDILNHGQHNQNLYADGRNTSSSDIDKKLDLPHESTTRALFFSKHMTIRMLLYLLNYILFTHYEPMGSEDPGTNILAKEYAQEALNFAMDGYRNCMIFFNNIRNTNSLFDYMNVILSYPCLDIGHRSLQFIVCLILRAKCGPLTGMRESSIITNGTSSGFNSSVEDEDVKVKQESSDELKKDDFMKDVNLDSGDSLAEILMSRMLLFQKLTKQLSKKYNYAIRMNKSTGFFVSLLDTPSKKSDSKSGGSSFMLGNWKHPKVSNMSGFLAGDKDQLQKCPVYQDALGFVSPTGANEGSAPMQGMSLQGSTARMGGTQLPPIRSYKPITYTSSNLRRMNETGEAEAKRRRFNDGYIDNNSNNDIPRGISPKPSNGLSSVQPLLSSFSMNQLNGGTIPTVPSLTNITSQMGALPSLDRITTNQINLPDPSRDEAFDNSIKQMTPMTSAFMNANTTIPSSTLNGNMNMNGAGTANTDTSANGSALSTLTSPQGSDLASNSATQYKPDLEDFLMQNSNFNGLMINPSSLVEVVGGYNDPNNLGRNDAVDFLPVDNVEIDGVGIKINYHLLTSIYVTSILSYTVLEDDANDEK
row,Sequence,PBM E-score
1,CCCGCACC,0.151
2,CAGGTTTA,-0.0176
3,CCAGCGAA,-0.0597
4,GACCGAAC,0.347
5,GCCTGGAA,-0.233
6,ACTGCGTG,-0.275
7,CCCTCGTA,-0.0221
8,CCGGAGCA,0.418
9,CCGGCCCG,0.434
10,AACCCGGA,0.371
11,ACGCAAAG,-0.0974
12,CCGGTATC,0.433
13,CACGGACA,0.312
14,ATTCCCGG,0.395
15,CAATCCCG,0.272
16,CCGGCGGC,0.364
17,CCGGATAA,0.435
18,AGTATGTA,-0.162
19,ACCTCCGG,0.454
20,AGTCCGGG,0.393
21,CCGTCTGA,-0.0177
22,CGGTGAGA,0.12

row,Sequence,PBM E-score
1,ACCGATTA,0.335
2,TATCAGCA,0.0209
3,ACGGGCCA,0.226
4,GTACTGAC,-0.119
5,CCGGCGGA,0.421
6,AGACAAAC,-0.0936
7,CTTGTCTC,-0.073
8,ATCAAGAG,-0.172
9,GTTTCCGA,0.379
10,AATCCTAT,0.204
11,ATCGGTCC,0.374
12,GCCGATCA,0.263
13,ATCGGAAA,0.426
14,ACCGGCGG,0.418
15,TCCGGACA,0.444
16,AGGGAATG,-0.197
17,ATATATCC,0.399
18,CGGGATTA,0.454
19,CGCCGGCA,0.349
20,CGGGCGAC,0.304
21,CGGGCAAA,0.249
22,GACCAACA,0.0331

row,Sequence,PBM E-score
1,CCGGTGTC,0.301
2,GCCTCGGA,0.331
3,AATCGCAC,-0.23
4,CCTCGGCG,0.37
5,ACGTTATC,0.17
6,ACGCTTGG,-0.193
7,CACCGAAC,0.194
8,ACCCGGTG,0.249
9,AAAACTAG,-0.116
10,ATTCCGAA,0.375
11,CTGCCGGC,0.322
12,CCCGATAG,0.414
13,CCCCGGCG,0.309
14,GTTCCGCA,0.209
15,ATGGCAGA,0.089
16,ACTCCGTC,0.3
17,ACAAAAGC,0.0095
18,ATCCCCGA,0.44
19,CTCACACC,-0.15
20,ATGCACAT,-0.225
21,CCCGATAC,0.432
22,GCCGGAGC,0.344

row,Sequence,PBM E-score
1,ATCCGTAC,0.147
2,GCCATACC,0.0518
3,CGGGGTTA,0.485
4,CTCCAATC,-0.121
5,GTCGAAAA,-0.0295
6,ACGATACC,0.179
7,CCGTAGCG,0.27
8,TCGGACAA,0.394
9,AACGTCCA,-0.0731
10,ATGCCCCG,0.282
11,CGGTGAGC,0.0638
12,CAACCGGA,0.316
13,CTCCGCAC,0.0685
14,AACTTCTG,-0.205
15,ACCCCCAG,-0.25
16,ATCCGGTA,0.357
17,CATAGCCA,-0.139
18,CAGGTATC,0.0262
19,GGGGGGTA,0.047
20,ACATTGAC,-0.114
21,ACCGGCAA,0.272
22,CCCGGTAG,0.336

row,Sequence,PBM E-score
1,AAATCCGT,0.396
2,AATTCGGG,0.287
3,ACCCATGC,-0.249
4,GCTTAACC,-0.0526
5,AGCCGGTC,0.0184
6,AAGCTCGG,0.36
7,CAGGTATG,-0.00123
8,CGGATGGA,0.238
9,CGGTCCTA,0.33
10,CTGAGTCC,-0.0126
11,AGCTCCAA,-0.276
12,CGCCGGGC,0.332
13,CGATTTTC,0.147
14,GCGATAGC,0.00865
15,CAACTGTA,-0.234
16,ACCTCGGA,0.384
17,CTCTACAA,-0.178
18,CCCCGACA,0.302
19,AGCCGATC,0.245
20,TCCCGGCA,0.277
21,ATTTACCA,0.0182
22,CCATGGCC,-0.0324
